PubChem BioAssay AID933 (National Center for Advancing Translational Sciences (NCATS), 2007)
Records with an inconclusive call do not appear. Entries that show only a call come without a potency. Values without a mark were called inactive. Calls of active or inactive are those of the source. Calls follow the shape of the dose curve; as a rule, active = well fitted activation curve with a large enough effect in the signal ratio, with a control signal flat; inconclusive = small, poorly fitted or top-dose-only effect, or a change in a side signal; inactive = flat fitted curve, though single readings scatter; the % refers to the signal ratio.

Target: Thyrotropin receptor (Homo sapiens) (UniProt P16473)
Experiment: Secondary Concentration-Response Assay for Agonists of the Thyroid Stimulating Hormone Receptor: HTRF Activity Detection
Conditions: HEK293-TSHR cells, cAMP HTRF ratio, 30 min; series mostly up to 91.7 µM
Outline: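 cAMP accumulation was detected by antibody-based HTRF, excitation 330 nm, emissions 615 and 660 nm. Compounds acted for 30 min at room temperature on stably TSHR-transfected HEK 293 cells, with phosphodiesterase inhibitor RO 20-1724 (100 uM) in the medium.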
Potency is read from the fitted curve at half-maximal effect.

Thyrotropin receptor (Homo sapiens), sequence (P16473 whole entry, looked up): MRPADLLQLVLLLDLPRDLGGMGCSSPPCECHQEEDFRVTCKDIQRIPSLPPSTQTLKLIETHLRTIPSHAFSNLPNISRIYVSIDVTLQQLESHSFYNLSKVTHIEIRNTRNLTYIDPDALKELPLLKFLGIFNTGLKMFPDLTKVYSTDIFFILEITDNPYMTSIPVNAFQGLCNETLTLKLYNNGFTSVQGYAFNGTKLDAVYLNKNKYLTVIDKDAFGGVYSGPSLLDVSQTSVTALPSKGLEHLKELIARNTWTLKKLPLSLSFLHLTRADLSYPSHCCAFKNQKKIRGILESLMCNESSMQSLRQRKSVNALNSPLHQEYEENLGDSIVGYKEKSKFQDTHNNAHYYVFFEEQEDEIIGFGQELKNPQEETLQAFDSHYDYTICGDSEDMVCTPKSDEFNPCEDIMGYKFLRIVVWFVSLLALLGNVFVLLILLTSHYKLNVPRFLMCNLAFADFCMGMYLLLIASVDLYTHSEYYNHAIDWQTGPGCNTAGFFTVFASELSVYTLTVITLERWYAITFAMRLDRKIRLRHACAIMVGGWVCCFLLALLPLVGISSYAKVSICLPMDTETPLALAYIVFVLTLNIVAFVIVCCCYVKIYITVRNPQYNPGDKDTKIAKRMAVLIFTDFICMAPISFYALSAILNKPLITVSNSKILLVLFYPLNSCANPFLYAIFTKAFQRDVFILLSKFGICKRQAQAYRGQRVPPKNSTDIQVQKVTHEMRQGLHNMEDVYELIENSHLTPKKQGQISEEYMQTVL

Row | Compound | Potency | activation
1 | COc1ccc(C2Nc3ccccc3C(=O)N2c2ccc(C)cc2)cc1Cn1nc(C)c([N+](=O)[O-])c1C (stereo unspecified) | inactive | –
2 | COc1ccc(/C=N/n2cncn2)cc1COc1ccc(NC(C)=O)cc1 | inactive | –
3 | CCCS(=O)(=O)N1CCN(C(=O)c2ccc(-c3ccccc3)cc2)CC1 | – | 0.323% [at 0.00035 µM]
4 | Cc1sc2ncn(/N=C/c3cn(-c4ccccc4)nc3-c3ccccc3)c(=O)c2c1C | inactive | –
5 | COc1ccc(C2Nc3ccccc3C(=O)N2Cc2ccco2)cc1COc1ccc(NC(C)=O)cc1 (stereo unspecified) | 15.8 µM (active) | –
6 | CCOC(=O)c1cnc(-n2nc(C)cc2C)nc1-n1nc(C)cc1C | – | -0.245% [at 0.00035 µM]
7 | COc1ccc(-c2nc3cccc(OC)c3c(=O)n2Cc2ccccc2)cc1COc1ccc(NC(C)=O)cc1 | inactive | –
8 | CCCN1C(=O)c2ccccc2NC1c1ccc(OC)c(COc2cccc(OC)c2)c1 (stereo unspecified) | inactive | –
9 | Cc1occc1-c1nnc(SCC(=O)Nc2ccccc2)n1C(C)c1ccccc1 (stereo unspecified) | – | 0.0209% [at 0.00035 µM]
10 | COc1ccc(C(=O)N(Cc2ccco2)Cc2cccs2)c(O)c1 | 50.1 µM (active) | –
11 | O=C(CSc1nnc(-c2ccccc2)n1Cc1ccco1)Nc1ccc2c(c1)OCCO2 | – | -0.544% [at 0.00035 µM]
12 | COc1cc(C2Nc3ccccc3C(=O)N2c2ccccc2)ccc1O (stereo unspecified) | inactive | –
13 | COc1ccc(C=O)cc1COc1ccc(NC(C)=O)cc1 | inactive | –
14 | COC(=O)C1=C(C)NC(C)=C(C(=O)OC)C1c1ccc(OC(=O)c2ccco2)cc1 | – | 0.436% [at 0.00035 µM]
15 | O=C1c2ccccc2NC(c2cccc(O)c2)N1Cc1ccco1 (stereo unspecified) | inactive | –
16 | COc1ccc(C2Nc3ccc(NC(=O)CO)cc3C(=O)N2Cc2cccc(Cl)c2)cc1COc1ccc(NC(C)=O)cc1 (stereo unspecified) | 5.62 µM (active) | –
17 | COc1ccc(C2Nc3ccccc3C(=O)N2c2ccc(F)cc2)cc1COc1ccc(NC(C)=O)cc1 (stereo unspecified) | inactive | –
18 | Cc1occc1-c1nnc(SCC(=O)NCc2ccc3c(c2)OCO3)n1CC(C)C | – | 0.411% [at 0.00035 µM]

Row | Compound | Potency | activation
19 | O=C(CN(c1ccc2c(c1)OCCO2)S(=O)(=O)c1ccccc1)NCc1ccco1 | – | -0.333% [at 0.00035 µM]
20 | O=C1c2ccccc2NC(c2ccccc2Br)N1CCCN1CCOCC1 (stereo unspecified) | inactive | –
21 | CCc1ccccc1NC1=NCC(=O)N1Cc1ccc(OC)cc1 | – | 0.0927% [at 0.00035 µM]
22 | COc1ccc(N(C)S(=O)(=O)c2cccc(C(=O)NC3=NCCS3)c2)cc1 | – | 1.29% [at 0.00035 µM]
23 | CCCN1C(=O)c2ccccc2NC1c1cc(OC)c(OC)c(OC)c1 (stereo unspecified) | inactive | –
24 | CS(=O)(=O)N1CCN(C(=O)c2cc(-c3cccs3)nc3ccccc23)CC1 | – | 0.0393% [at 0.00035 µM]
25 | COc1ccc(C2Nc3ccccc3C(=O)N2c2ccccc2F)cc1COc1ccc(NC(C)=O)cc1 (stereo unspecified) | inactive | –
26 | O=C1c2ccccc2NC(c2ccc(OCc3ccccc3)c(OCc3ccccc3)c2)N1Cc1ccco1 (stereo unspecified) | inactive | –
27 | COc1cc(OC)c(C(=O)N(Cc2ccco2)Cc2cccs2)cc1OC | inactive | –
28 | Cc1noc(/C=C/c2ccco2)c1S(=O)(=O)N1CCC(C(=O)NCc2ccco2)CC1 | – | -0.595% [at 0.00035 µM]
29 | COc1ccc(C2Nc3ccccc3C(=O)N2Cc2ccccc2)cc1COc1cccc(Cl)c1 (stereo unspecified) | inactive | –
30 | CC(=O)N1CCCc2cc(S(=O)(=O)N(CC(C)C)CC(C)C)ccc21 | – | -0.0207% [at 0.00035 µM]
31 | COc1ccc(N2C(=O)c3ccccc3NC2c2ccc(OC)c(Cn3nnc4ccccc43)c2)cc1 (stereo unspecified) | inactive | –
32 | O=C(c1ccccc1O)N(Cc1ccccc1)Cc1cccs1 | inactive | –
33 | O=C1c2ccccc2NC(c2cc(Br)c3c(c2)OCO3)N1Cc1ccco1 (stereo unspecified) | inactive | –
34 | O=C1c2ccccc2NC(c2ccc(O)cc2)N1Cc1ccco1 (stereo unspecified) | inactive | –
35 | CN1C(=O)c2ccccc2N(C)C1c1ccc2c(c1)OCO2 (stereo unspecified) | inactive | –
36 | COc1ccc(-c2cc(C(F)(F)F)nc(SCCC(=O)N3CCOCC3)n2)cc1 | – | 0.123% [at 0.00035 µM]
